Assay [1] in a line: NCI Yeast Anticancer Drug Screen. Data for the rad50 strain (AID 155).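 Further: 0% = growth of vehicle-only cultures of the same strain.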 To be noted: S. cerevisiae rad50 strain growth inhibition; at 50.0 µM; active compounds read high. Put shortly: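 Growth of the mutant yeast was measured after compound exposure and referenced to vehicle-treated cultures.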
A short description of assay [2]: NCI Yeast Anticancer Drug Screen. Data for the mec2-1 strain (AID 157). To be noted: S. cerevisiae mec2-1 strain, at 50.0 µM, active compounds read high. In short, it runs like this:
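Test agents were screened against the mec2-1 yeast strain, with defined DNA repair or cell cycle alteration. Growth was scored as inhibition against vehicle-only controls.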

Assay [3] is described as follows: NCI Yeast Anticancer Drug Screen. Data for the sgs1 mgt1 strain (AID 161).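 Further: 0% = growth of cultures given vehicle only.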 The note with it: S. cerevisiae sgs1 mgt1 strain, at 50.0 µM, active compounds read high. In short, it runs like this: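 Genetically altered yeast, compound exposure, growth inhibition relative to vehicle.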
Assay [4] is described as follows: NCI Yeast Anticancer Drug Screen. Data for the cln2 rad14 strain (AID 165).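 Further: 0% = growth equal to vehicle treated cultures.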 To be noted: S. cerevisiae cln2 rad14 strain, at 50.0 µM, active compounds read high. In short, it runs like this: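 Growth of compound-exposed yeast (cln2 rad14 genotype) measured and expressed as inhibition relative to vehicle.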
A short description of assay [5]: NCI Yeast Anticancer Drug Screen. Data for the bub3 strain (AID 167). To be noted: S. cerevisiae bub3 mutant strain, at 50.0 µM, active compounds read high. Put shortly:
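Whole-cell yeast assay. The mutant strain was incubated with compounds, and growth inhibition was determined by comparison with vehicle-treated cells.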

The nature of assay [6]: NCI Yeast Anticancer Drug Screen. Data for the mlh1 rad18 strain (AID 175). The note with it: S. cerevisiae mlh1 rad18 strain growth inhibition; at 50.0 µM; active compounds read high. Put shortly:
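In this whole-cell yeast screen, a strain with altered DNA damage repair is challenged with compound, and its growth is measured against matched vehicle-treated controls.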

Compounds without any hit were thinned out: in the full panel of roughly 79,000, 15% have a hit. Values without a mark were called inactive. Active and inactive are the calls of the source. No stated cut-off is given here; in the data, active means growth inhibition above about 70%; inactive means the rest.

Take `COCOS(C)(=O)=O`: the growth inhibition in assay [1] is -4.05%; in assay [2], -14.3%; in assay [3] it was -2.85%; in assay [4], 4.8%; in assay [5], 9.4%; in assay [6], -3.65%.

Take `CN(C)CCCNc1ccc2ncn3c4ccccc4c(=O)c1c23`: the growth inhibition in assay [1] was -2.15%; in assay [2] it was 6.2%; in assay [3], -3.35%; in assay [4], 20.9%; in assay [5], 1.5%; in assay [6] it was 22.4%.

For `C/C=C1\CN2CCc3c([nH]c4ccccc34)C2CC1CCO` (stereo not given), the growth inhibition in assay [1] was -16.8%; in assay [2] it was -10.9%; in assay [3], -5.4%; in assay [4], 12.7%; in assay [5] it was -26.7%; in assay [6] it was -24.9%.

As for `N#CCCCCCCCCC(=O)O`, the growth inhibition in assay [1] was -14.6%; in assay [2], -14.4%; in assay [3], 6.9%; in assay [4], -18.4%; in assay [5], -39.5%; in assay [6], -11.5%.

Consider `COc1ccc2nc(C)cc(N=[N+]=[N-])c2c1`, for which the growth inhibition was -34.6% in assay [1]; 1.45% in assay [2]; -16.5% in assay [3]; -46.5% in assay [4]; 8.55% in assay [5]; 10.6% in assay [6].

For `O=C(O)c1ccc2c(c1)C(=O)c1c(c(O)c3ccccc3c1O)C2=O`, the growth inhibition in assay [1] was 9.25%; in assay [2], 6.25%; in assay [3], 9.6%; in assay [4] it was -11.7%; in assay [5], 12.3%; in assay [6], -8.55%.

Regarding `COC1=NN2C(OC)(c3ccccc3)c3c(-c4ccccc4)sc(-c4ccccc4)c3C2(c2ccccc2)S1` (stereo not given), the growth inhibition in assay [1] is 29.4%; in assay [2], 2.1%; in assay [3], 5.15%; in assay [4] it was 37.6%; in assay [5], 1.9%; in assay [6], 5.5%.

Consider `CCCCCCCCCCCCCCCCS(=O)(=O)N/N=C(/c1ccc(Cl)cc1)N1CCCCC1`, for which the growth inhibition in assay [1] was -18.2%; in assay [2], -32.1%; in assay [3] it was 3.25%; in assay [4], 21.2%; in assay [5], -10.2%; in assay [6], -4.85%.

For the molecule `COC(=O)/C=C1\CCC(C)O1` (stereo not given), the growth inhibition in assay [1] was -1.35%; in assay [2], -26.6%; in assay [3], -27.7%; in assay [4], 8%; in assay [5], -19.2%; in assay [6], 16%.

As to `CC(C)(CN1CCCCC1)C(=O)/C=C/c1ccc(Cl)cc1`, the growth inhibition was 34.6% in assay [1]; 11.9% in assay [2]; 36.2% in assay [3]; 38.5% in assay [4]; 12.6% in assay [5]; 46.7% in assay [6].

Take `O=C(c1ccccc1)N1C2C3CC(OCc4ccccc4)(OCc4ccccc4)C(O3)C21` (stereo not given): the growth inhibition was -8.35% in assay [1]; -3.3% in assay [2]; -16.4% in assay [3]; -12.6% in assay [4]; 16.8% in assay [5]; -9.95% in assay [6].

Regarding `CC1(C)OC2C(CO)OC(n3ccc(N)nc3=O)C2O1` (stereo not given), the growth inhibition is -33% in assay [1]; -12% in assay [2]; 2.15% in assay [3]; -29.9% in assay [4]; 10.6% in assay [5]; -1.75% in assay [6].

For `c1ccc(C23CCCCC2O3)cc1` (stereo not given), the growth inhibition in assay [1] is 0.75%; in assay [2], 2.95%; in assay [3], 6.55%; in assay [4], 5.95%; in assay [5], 12.4%; in assay [6], 4.85%.

As to `CC(=O)C1=C(O)C(CSCc2ccccc2)NC1=O` (stereo not given), the growth inhibition is 10.8% in assay [1]; 0.65% in assay [2]; 5.95% in assay [3]; -2.9% in assay [4]; 15.1% in assay [5]; 15.2% in assay [6].

For the molecule `O=S1(=O)CC(Cl)C(I)C1` (stereo not given), the growth inhibition in assay [1] was 99.4% (active); in assay [2], 99.7% (active); in assay [3] it was 99.5% (active); in assay [4] it was 98.8% (active); in assay [5], 99.5% (active); in assay [6], 99.2% (active).

Turning to `Cn1nc2c(c1-c1cccnc1)CCCc1ccccc1-2`, the growth inhibition in assay [1] was 10.1%; in assay [2] it was 24.6%; in assay [3], 13.7%; in assay [4] it was -15.4%; in assay [5], 69.3%; in assay [6] it was 28.9%.

As for `C[CH2][Sn]([CH2]C)([O]C(=O)c1ccc(OC)c(OC)c1OC)[O]C(=O)c1ccc(OC)c(OC)c1OC`, the growth inhibition was 41.5% in assay [1]; 27.6% in assay [2]; 24.6% in assay [3]; 28.3% in assay [4]; 19.4% in assay [5]; 24.8% in assay [6].

Take `CCC(O)C(=O)O` (stereo not given): the growth inhibition in assay [1] was -28.6%; in assay [2], -26.8%; in assay [3] it was -20.9%; in assay [4], -11.2%; in assay [5], -9.9%; in assay [6], -27.4%.

With `O=C1/C(=C/c2ccc(Cl)cc2)CCC1CCN1CCOCC1` (stereo not given), the growth inhibition in assay [1] is 46.9%; in assay [2], 40.5%; in assay [3], 51.2%; in assay [4], 60%; in assay [5], 41.2%; in assay [6], 59.2%.

With `CC(C)(C)n1c(=O)n(C(=O)C(Cl)(Cl)Cl)n(C(=O)C(Cl)(Cl)Cl)c1=O`, the growth inhibition in assay [1] is -13.8%; in assay [2] it was -16.6%; in assay [3], -14.6%; in assay [4], 19.1%; in assay [5] it was -10.3%; in assay [6] it was -4.45%.

The values are drawn from PubChem BioAssay (NCI).
